Test results from PubChem BioAssay (EPA / NIEHS).
Results filed as inconclusive are left out. Active and inactive are the calls of the source. The calls were made as follows, unless noted: active = hit-call score of the fitted dose curve at least 0.9, where 1 is the maximum; inactive = score below 0.9.

Experiments:
[1] = molecular target: Oxysterols receptor LXR-alpha (Homo sapiens) (UniProt Q13133); assay: ATG_LXRa_TRANS: Attagene TRANS-FACTORIAL HepG2 Assay for human Liver X Receptor alpha (LXRa) (AID 2282980; active = hit-call score of the fitted dose curve at least 0.9, where 1 is the maximum); conditions: HepG2 Attagene TRANS reporter, LXRa transactivation
Oxysterols receptor LXR-alpha (Homo sapiens), sequence (Q13133 whole entry, looked up, the tested form may be a part): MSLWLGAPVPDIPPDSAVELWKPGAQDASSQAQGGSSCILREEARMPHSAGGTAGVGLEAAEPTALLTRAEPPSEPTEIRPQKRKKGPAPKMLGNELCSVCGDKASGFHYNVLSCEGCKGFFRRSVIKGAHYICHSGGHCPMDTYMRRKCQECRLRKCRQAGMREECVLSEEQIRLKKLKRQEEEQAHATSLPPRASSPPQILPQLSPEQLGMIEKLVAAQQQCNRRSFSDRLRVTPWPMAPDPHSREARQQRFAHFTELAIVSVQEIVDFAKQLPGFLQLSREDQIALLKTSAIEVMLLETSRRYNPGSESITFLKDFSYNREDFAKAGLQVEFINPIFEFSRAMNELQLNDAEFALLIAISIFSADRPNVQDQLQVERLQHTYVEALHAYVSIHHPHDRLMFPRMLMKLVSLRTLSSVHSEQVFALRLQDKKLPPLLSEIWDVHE
In short: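 Chemical-induced reporter mRNA measured by RT-PCR with fluorescent labelling and capillary electrophoresis after 24 h dosing of transiently transfected HepG2 cells expressing exogenous NR-Gal4 chimeras; increases scored against DMSO baseline.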

[2] = molecular target: Hepatocyte nuclear factor 4-alpha (Homo sapiens) (UniProt P41235); assay: ATG_HNF4a_TRANS: Attagene TRANS-FACTORIAL HepG2 Assay for human Hepatocyte Nuclear Factor 4 alpha (HNF4a) (AID 2282982; active = hit-call score of the fitted dose curve at least 0.9, where 1 is the maximum); conditions: HepG2 HNF4a transactivation reporter, mRNA readout
Hepatocyte nuclear factor 4-alpha (Homo sapiens), sequence (P41235 whole entry, looked up): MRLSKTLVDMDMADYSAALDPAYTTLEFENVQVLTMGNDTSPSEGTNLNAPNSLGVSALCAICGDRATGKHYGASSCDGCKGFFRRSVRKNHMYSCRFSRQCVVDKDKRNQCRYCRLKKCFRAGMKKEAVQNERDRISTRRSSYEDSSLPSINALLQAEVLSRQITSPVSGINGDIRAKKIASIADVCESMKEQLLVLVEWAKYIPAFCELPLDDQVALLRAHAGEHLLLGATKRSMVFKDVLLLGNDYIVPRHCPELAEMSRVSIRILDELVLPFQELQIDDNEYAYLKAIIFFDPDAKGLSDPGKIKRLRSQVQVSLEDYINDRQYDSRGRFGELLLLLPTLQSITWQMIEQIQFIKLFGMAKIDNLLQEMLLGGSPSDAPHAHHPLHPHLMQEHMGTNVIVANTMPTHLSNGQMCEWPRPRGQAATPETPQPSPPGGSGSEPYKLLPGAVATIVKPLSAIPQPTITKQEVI
In short: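 Transfected HepG2 reporter cells are dosed for 24 h; reporter RNA is reverse-transcribed, amplified, fluorescently labelled and HpaI-digested before CE sizing. Positive-direction fit against DMSO.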

[3] = ATG_M_06_TRANS: Attagene TRANS-FACTORIAL HepG2 Assay for M06 Transcription Factor (Internal Marker) (AID 2282983; active = hit-call score of the fitted dose curve at least 0.9, where 1 is the maximum;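 also: reporter transcript level by RT-PCR then capillary electrophoresis fluorescence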); conditions: HepG2 Attagene TRANS M06 internal marker reporter
In short: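 Cells: HepG2, transient multi-reporter transfection. Exposure: 24 h. Detection: RT-PCR, 6-FAM labelling, HpaI digestion (2 h, 37 °C), capillary electrophoresis. Baseline: DMSO.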

[4] = ATG_M_32_TRANS: Attagene TRANS-FACTORIAL HepG2 Assay for M32 Transcription Factor (Internal Marker) (AID 2282984; active = hit-call score of the fitted dose curve at least 0.9, where 1 is the maximum;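 also: transcript level of a background control reporter unit measured by RT-PCR and capillary electrophoresis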); conditions: HepG2 Attagene TRANS M32 internal marker reporter
In short: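 Using transiently transfected HepG2 cells exposed to test chemicals for 24 h, reporter transcripts are converted to labelled cDNA fragments and quantified by capillary electrophoresis. DMSO defines the activity baseline.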

[5] = molecular target: Nuclear receptor subfamily 4 group A member 2 (Homo sapiens) (UniProt P43354); assay: ATG_NURR1_TRANS: Attagene TRANS-FACTORIAL HepG2 Assay for human Nuclear Receptor Related Protein 1 (NURR1) (AID 2282985; active = hit-call score of the fitted dose curve at least 0.9, where 1 is the maximum); conditions: HepG2 Attagene TRANS reporter, mRNA readout
Nuclear receptor subfamily 4 group A member 2 (Homo sapiens), sequence (P43354 whole entry, looked up): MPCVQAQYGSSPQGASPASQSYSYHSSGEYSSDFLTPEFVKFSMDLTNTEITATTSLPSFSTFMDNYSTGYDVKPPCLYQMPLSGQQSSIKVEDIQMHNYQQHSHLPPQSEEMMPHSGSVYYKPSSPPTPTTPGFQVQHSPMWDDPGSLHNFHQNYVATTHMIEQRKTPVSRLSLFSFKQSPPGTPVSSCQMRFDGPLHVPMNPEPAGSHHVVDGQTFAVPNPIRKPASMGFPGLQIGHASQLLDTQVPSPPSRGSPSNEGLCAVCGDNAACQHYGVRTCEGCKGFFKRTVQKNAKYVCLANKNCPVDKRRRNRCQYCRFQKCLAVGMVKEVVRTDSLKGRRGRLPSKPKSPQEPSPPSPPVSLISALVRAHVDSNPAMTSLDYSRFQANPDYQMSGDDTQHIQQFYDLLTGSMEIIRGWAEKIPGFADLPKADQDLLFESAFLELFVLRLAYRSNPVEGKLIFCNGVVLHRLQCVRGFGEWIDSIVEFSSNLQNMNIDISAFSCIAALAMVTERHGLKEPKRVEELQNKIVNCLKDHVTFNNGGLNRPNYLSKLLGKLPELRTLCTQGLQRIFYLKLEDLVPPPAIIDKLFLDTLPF
In short: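 Cells: HepG2, transiently transfected. Exposure: 24 h. Detection: fluorescence of labelled RT-PCR products separated by capillary electrophoresis; upward fit versus DMSO.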

[6] = molecular target: Transcriptional activator Myb (Homo sapiens) (UniProt P10242); assay: ATG_Myb_CIS: Attagene CIS-FACTORIAL HepG2 Assay for human Myeloblastosis (Myb) Proto-Oncogene Transcription Factor (AID 2282986); conditions: HepG2 Attagene CIS-FACTORIAL Myb reporter transcription; actives raise or lower the signal
Transcriptional activator Myb (Homo sapiens), sequence (P10242 whole entry, looked up): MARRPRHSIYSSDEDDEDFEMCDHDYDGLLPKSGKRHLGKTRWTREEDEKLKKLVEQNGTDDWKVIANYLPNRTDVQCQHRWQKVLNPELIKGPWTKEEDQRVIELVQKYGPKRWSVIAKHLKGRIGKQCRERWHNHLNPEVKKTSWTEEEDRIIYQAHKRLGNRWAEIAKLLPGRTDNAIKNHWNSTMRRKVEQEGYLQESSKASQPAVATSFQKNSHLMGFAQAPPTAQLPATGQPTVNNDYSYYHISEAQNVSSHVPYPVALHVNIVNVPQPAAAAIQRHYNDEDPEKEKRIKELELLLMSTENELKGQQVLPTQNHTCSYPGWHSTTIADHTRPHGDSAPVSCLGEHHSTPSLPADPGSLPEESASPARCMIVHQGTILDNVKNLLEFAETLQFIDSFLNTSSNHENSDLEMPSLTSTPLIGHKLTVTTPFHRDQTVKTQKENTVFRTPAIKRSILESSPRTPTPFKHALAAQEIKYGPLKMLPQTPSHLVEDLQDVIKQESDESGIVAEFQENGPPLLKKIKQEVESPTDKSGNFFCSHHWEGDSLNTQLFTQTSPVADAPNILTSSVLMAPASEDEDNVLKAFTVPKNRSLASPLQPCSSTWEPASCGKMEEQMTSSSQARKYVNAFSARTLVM
In short: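 Fluorescence signals from capillary electrophoresis of RT-PCR-amplified reporter cDNA give the read-out. Cells: HepG2 transfected with multiple cis-regulated reporter units. Exposure lasts 24 hours; DMSO defines baseline for gain or loss of signal.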

[7] = molecular target: Nuclear respiratory factor 1 (Homo sapiens) (UniProt Q16656); assay: ATG_NRF1_CIS: Attagene CIS-FACTORIAL HepG2 Assay for human Nuclear Respiratory Factor 1 (NRF1) Orphan Gene (AID 2282987); conditions: HepG2 NRF1 cis-element reporter, Attagene multiplex; actives raise or lower the signal
Nuclear respiratory factor 1 (Homo sapiens), sequence (Q16656 whole entry, looked up): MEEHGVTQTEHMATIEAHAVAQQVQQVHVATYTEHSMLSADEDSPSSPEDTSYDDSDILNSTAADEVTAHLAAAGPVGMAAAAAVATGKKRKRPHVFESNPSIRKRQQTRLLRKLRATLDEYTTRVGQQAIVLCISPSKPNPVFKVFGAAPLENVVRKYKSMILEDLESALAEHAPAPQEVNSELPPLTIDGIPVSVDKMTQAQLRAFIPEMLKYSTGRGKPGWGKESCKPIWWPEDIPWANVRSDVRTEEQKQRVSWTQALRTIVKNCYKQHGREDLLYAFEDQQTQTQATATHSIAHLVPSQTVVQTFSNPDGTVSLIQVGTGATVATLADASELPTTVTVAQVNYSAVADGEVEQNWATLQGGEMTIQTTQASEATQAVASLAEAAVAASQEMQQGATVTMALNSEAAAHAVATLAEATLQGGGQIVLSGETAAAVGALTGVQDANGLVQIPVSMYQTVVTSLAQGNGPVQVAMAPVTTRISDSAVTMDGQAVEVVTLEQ
In short: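 Transcriptional reporter readout, one component of a 52-endpoint multiplexed HepG2 panel. Exposure 24 h; mRNA detected via RT-PCR and fluorescent capillary electrophoresis; fitting in both directions against DMSO.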

[8] = ATG_NFI_CIS: Attagene CIS-FACTORIAL HepG2 Assay for human Nuclear Factor I (NFI) (AID 2282989); conditions: HepG2 cis-regulatory reporter, NFI response element transcription; actives raise or lower the signal
In short: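 Reporter transcription driven by endogenous transcription factors in HepG2 cells; 24 h treatment. Quantitation by labelled RT-PCR fragments on capillary electrophoresis, gain- or loss-of-signal relative to DMSO.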

[9] = molecular target: Myc proto-oncogene protein (Homo sapiens) (UniProt P01106); assay: ATG_Myc_CIS: Attagene CIS-FACTORIAL HepG2 Assay for human Myelocytomatosis (Myc) Proto-Oncogene Transcription Factor (AID 2282990); conditions: HepG2, Attagene cis-reporter transcription factor activity; actives raise or lower the signal
Myc proto-oncogene protein (Homo sapiens), sequence (P01106 whole entry, looked up): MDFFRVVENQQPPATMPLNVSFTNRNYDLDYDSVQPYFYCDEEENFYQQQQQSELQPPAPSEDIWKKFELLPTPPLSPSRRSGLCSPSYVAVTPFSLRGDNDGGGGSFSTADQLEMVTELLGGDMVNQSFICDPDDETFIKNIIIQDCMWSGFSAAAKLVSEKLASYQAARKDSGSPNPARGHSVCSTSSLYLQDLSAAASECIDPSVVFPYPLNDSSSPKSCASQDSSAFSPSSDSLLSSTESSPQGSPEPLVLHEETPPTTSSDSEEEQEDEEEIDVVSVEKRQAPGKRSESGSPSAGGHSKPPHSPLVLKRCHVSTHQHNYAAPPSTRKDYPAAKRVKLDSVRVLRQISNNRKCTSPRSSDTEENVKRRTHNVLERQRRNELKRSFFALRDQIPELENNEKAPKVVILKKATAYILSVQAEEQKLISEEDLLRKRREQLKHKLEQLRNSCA
In short: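 HepG2, transient MRTU transfection (cis promoters, endogenous TFs); 24 h dosing; TriZol RNA → oligo(dT) RT → PCR → 6-FAM primer extension → HpaI cut → CE. Bidirectional fit vs DMSO.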

[10] = ATG_NRF2_ARE_CIS: Attagene CIS-FACTORIAL HepG2 Assay for human Nuclear Factor Erythroid 2 Related Factor 2 (NFR2) response to Antioxidant Response Elements (ARE) (AID 2282992); conditions: HepG2 Attagene ARE/NRF2 reporter, transcription factor activity; actives raise or lower the signal;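 as to AC50: reporter mRNA level measured by RT-PCR and capillary electrophoresis fluorescence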
In short: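 Transient MRTU transfection of HepG2; 24 h compound exposure; TriZol RNA, RT with oligo(dT), PCR, 6-FAM primer extension, HpaI cut, CE. Bidirectional fit vs DMSO.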

[11] = ATG_Oct_MLP_CIS: Attagene CIS-FACTORIAL HepG2 Assay for human Octamer-Binding Transcription Factor (Oct) (AID 2282993); conditions: HepG2 Attagene cis-factorial Oct reporter, mRNA; actives raise or lower the signal
In short: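 Transfected HepG2 cells, 24 h treatment. Reporter mRNA quantified by RT-PCR–capillary electrophoresis; bidirectional fitting against DMSO.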

[12] = molecular target: Cellular tumor antigen p53 (Homo sapiens) (UniProt P04637); assay: ATG_p53_CIS: Attagene CIS-FACTORIAL HepG2 Assay for human p53 Transcription Factor (AID 2282994); conditions: HepG2 p53 cis-element reporter, Attagene mRNA; actives raise or lower the signal
Cellular tumor antigen p53 (Homo sapiens), sequence (P04637 whole entry, looked up): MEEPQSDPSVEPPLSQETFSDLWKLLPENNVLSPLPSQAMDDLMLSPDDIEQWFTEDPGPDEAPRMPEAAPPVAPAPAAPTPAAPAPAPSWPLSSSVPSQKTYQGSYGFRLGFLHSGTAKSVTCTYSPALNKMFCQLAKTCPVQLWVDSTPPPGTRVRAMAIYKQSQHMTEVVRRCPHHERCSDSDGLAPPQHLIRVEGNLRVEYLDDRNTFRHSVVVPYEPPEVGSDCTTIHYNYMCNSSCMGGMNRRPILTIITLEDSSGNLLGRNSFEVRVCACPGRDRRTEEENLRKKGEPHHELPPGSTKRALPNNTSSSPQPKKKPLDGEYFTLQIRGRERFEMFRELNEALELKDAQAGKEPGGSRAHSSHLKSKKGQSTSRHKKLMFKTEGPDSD
In short: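 HepG2, transient MRTU transfection (cis promoter elements, endogenous TFs); 24 h dosing; RNA isolation, RT-PCR, 6-FAM primer extension, HpaI digest, CE fluorescence; bidirectional fit vs DMSO.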

[13] = ATG_NF_kB_CIS: Attagene CIS-FACTORIAL HepG2 Assay for human Nuclear Factor Kappa B (NF-kB) (AID 2282991); conditions: HepG2 Attagene cis-factorial NF-kB reporter mRNA; actives raise or lower the signal
In short: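 HepG2, transient multi-reporter transfection, cis promoter elements (endogenous TFs). 24 h exposure. Total RNA → RT → PCR → 6-FAM label → HpaI → CE. Gain/loss vs DMSO.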

[14] = BSK_3C_uPAR: BioMAP Diversity Plus: 3C Assay for Urokinase-type plasminogen activator receptor (uPAR) Biomarker Activity (AID 2282998); conditions: BioMAP 3C HUVEC, uPAR biomarker ELISA; actives raise or lower the signal
In short: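 Readout: ELISA for surface uPAR. System: human umbilical vein endothelial primary cells, 24 h after chemical exposure. Analysis: bidirectional fit, DMSO baseline.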

[15] = BSK_4H_Eotaxin3: BioMAP Diversity Plus: 4H Assay for Eotaxin 3 Biomarker Activity (AID 2283000); conditions: primary human endothelial cells (HUVEC); actives raise or lower the signal;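 as to outcome: CCL26 protein level quantified by ELISA in parallel with SRB cytotoxicity check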
In short: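 Human umbilical vein endothelial cells (BSK_4H system) dosed with test chemical; Eotaxin-3 (CCL26) measured by ELISA 24 h after dosing. Bidirectional curve fitting relative to DMSO negative control as baseline.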

Structure (SMILES): COc1ccc(NC(=O)CC(C)=O)cc1
- outcome [1]: inactive
- outcome [2]: inactive
- outcome [3]: inactive
- outcome [4]: inactive
- outcome [5]: inactive
- outcome [6]: inactive
- outcome [7]: inactive
- outcome [8]: inactive
- outcome [9]: inactive
- outcome [10]: inactive
- outcome [11]: inactive
- outcome [12]: inactive

Structure (SMILES): C[Si](O[Si](C)(C)C)O[Si](C)(C)C
- outcome [1]: inactive
- outcome [4]: inactive
- outcome [5]: inactive
- outcome [6]: inactive
- outcome [7]: inactive
- outcome [8]: inactive
- outcome [9]: inactive
- outcome [13]: inactive
- outcome [10]: inactive
- outcome [11]: inactive
- outcome [12]: inactive

Structure (SMILES): CC(=O)[O][Al][O]C(C)=O
- outcome [1]: inactive
- outcome [3]: inactive
- outcome [5]: inactive
- outcome [7]: inactive
- outcome [9]: inactive
- outcome [10]: inactive
- outcome [11]: inactive

Structure (SMILES): CC(C)=CCO
- outcome [1]: inactive
- outcome [2]: inactive
- outcome [4]: inactive
- outcome [6]: inactive
- outcome [7]: inactive
- outcome [10]: inactive
- outcome [11]: inactive
- outcome [12]: inactive

Structure (SMILES): CC(=O)/C=C/C1=C(C)CCCC1(C)C
- outcome [1]: inactive
- outcome [3]: inactive
- outcome [5]: inactive
- outcome [6]: inactive
- outcome [7]: inactive
- outcome [8]: inactive
- outcome [9]: inactive
- AC50 [10]: 27.7 µM (active)
- outcome [11]: inactive
- outcome [14]: inactive
- outcome [15]: inactive

Structure (SMILES): CCCCCCCCCC=O
- outcome [1]: inactive
- outcome [3]: inactive
- outcome [5]: inactive
- outcome [6]: inactive
- outcome [7]: inactive
- outcome [8]: inactive
- outcome [9]: inactive
- outcome [10]: inactive
- outcome [11]: inactive
- outcome [12]: inactive
- outcome [14]: inactive
- outcome [15]: inactive

Structure (SMILES): O=C(O)c1snc(Cl)c1Cl
- outcome [1]: inactive
- outcome [2]: inactive
- outcome [3]: inactive
- outcome [4]: inactive
- outcome [6]: inactive
- outcome [7]: inactive
- outcome [8]: inactive
- outcome [9]: inactive
- AC50 [13]: 100 µM (active)
- AC50 [10]: 27.4 µM (active)
- AC50 [11]: 155 µM (active)
- outcome [12]: inactive

Structure (SMILES): OCC(CO)(CO)COCC(CO)(CO)CO
- outcome [1]: inactive
- outcome [2]: inactive
- outcome [3]: inactive
- outcome [4]: inactive
- outcome [6]: inactive
- outcome [7]: inactive
- outcome [8]: inactive
- outcome [9]: inactive
- outcome [13]: inactive
- outcome [10]: inactive
- outcome [11]: inactive
- outcome [12]: inactive

Structure (SMILES): O=C[C@@H](O)[C@H](O)[C@H](O)CO
- outcome [1]: inactive
- outcome [3]: inactive
- outcome [4]: inactive
- outcome [5]: inactive
- outcome [6]: inactive
- outcome [7]: inactive
- outcome [8]: inactive
- outcome [9]: inactive
- outcome [10]: inactive
- outcome [11]: inactive
- outcome [12]: inactive

Structure (SMILES): C=CC(=O)OCCOCCOCC
- outcome [1]: inactive
- outcome [2]: inactive
- outcome [3]: inactive
- outcome [4]: inactive
- outcome [6]: inactive
- outcome [7]: inactive
- outcome [8]: inactive
- outcome [9]: inactive
- AC50 [13]: 9.52 µM (active)
- AC50 [10]: 26 µM (active)
- outcome [11]: inactive
- outcome [12]: inactive

Structure (SMILES): CCCCCCCCCCCCN
- outcome [1]: inactive
- outcome [2]: inactive
- outcome [3]: inactive
- outcome [4]: inactive
- outcome [5]: inactive
- outcome [6]: inactive
- outcome [7]: inactive
- outcome [8]: inactive
- outcome [9]: inactive
- AC50 [13]: 15 µM (active)
- AC50 [10]: 17.8 µM (active)
- outcome [11]: inactive
- outcome [12]: inactive

Structure (SMILES): CC1CCC(C(C)CS)CC1S (stereo not given)
- outcome [1]: inactive
- outcome [3]: inactive
- outcome [4]: inactive
- AC50 [6]: 50.5 µM (active)
- outcome [7]: inactive
- outcome [8]: inactive
- AC50 [9]: 52.4 µM (active)
- outcome [13]: inactive
- AC50 [11]: 26.1 µM (active)
- AC50 [12]: 52.6 µM (active)
- outcome [14]: inactive
- AC50 [15]: 30.3 µM (active)

Structure (SMILES): C[C@H]1C[C@H]2[C@@H]3CCC4=CC(=O)C=C[C@]4(C)[C@@]3(F)[C@@H](O)C[C@]2(C)[C@@]1(O)C(=O)COP(=O)(O)O
- outcome [1]: inactive
- outcome [2]: inactive
- outcome [4]: inactive
- outcome [6]: inactive
- outcome [7]: inactive
- outcome [8]: inactive
- outcome [9]: inactive
- outcome [13]: inactive
- AC50 [10]: 15.6 µM (active)
- outcome [11]: inactive
- outcome [12]: inactive

Structure (SMILES): CCCC1CCC(=O)O1 (stereo not given)
- outcome [1]: inactive
- outcome [3]: inactive
- outcome [5]: inactive
- outcome [6]: inactive
- outcome [7]: inactive
- outcome [8]: inactive
- outcome [9]: inactive
- outcome [13]: inactive
- outcome [10]: inactive
- outcome [11]: inactive
- outcome [12]: inactive
